57 compounds from PubChem BioAssay AID2717 (Broad Institute, 2010) can be followed below.

The campaign covered roughly 300,000 compounds. About 3,200 (1.1%) were called active. Shown is part of a subset that was picked to be rich in actives. Unmarked numbers belong to inactive results. Rule as the data show it: active = inhibition above about 75%; inconclusive = no clear call, values can overlap the other calls; inactive = below that; tested in HMLE shEcad cells.

Broadly, the inhibition is the change of the read-out against control, counted positive when it falls.

The experiment in a line: cancer stem cell viability inhibitors, primary screen, luminescence (AID 2717). The conditions noted are these: cancer stem cell-like cells viability, at 7.5 µM, stronger effect = higher value.
Regarding `CC(NC(=O)COC(=O)Cn1cc(C(F)(F)F)ccc1=O)c1ccccc1` (configuration not stated), the inhibition was -18.4%.
In the case of `O=C1COc2ccc(C(=O)COC(=O)CCOc3ccccc3)cc2N1`, the inhibition was 0.0702%.
Turning to `COc1cccc(NC(=O)COC(=O)c2ccc3ccccc3n2)c1`, the inhibition is -12.4%.
With `O=C(/C=C/c1ccc(Cl)c([N+](=O)[O-])c1)c1ccc(O)cc1` the figure was 80.8% (active); with `CC(=O)[C@@]12O[C@@H]1C[C@H]1[C@@H]3CC[C@H]4C[C@@H](O)CC[C@]4(C)[C@H]3CC[C@@]12C`, -0.101%; with `CC(C)CC(=O)N1CCN(Cc2cccc(Cl)c2)CC1`, -2.32%.
In the case of `O=C1CSc2ccc(C(=O)NCc3ccccn3)cc2N1`, the inhibition was -3.45%.
To `Cn1c(CC(=O)NNC(=O)c2ccccc2F)nc2ccccc21` belongs -2.01%.
On to `CCOC(=O)N/N=C/c1cn(Cc2ccccc2Cl)c2ccccc12`, for which the inhibition was 7.15%.
To `Cc1ccc(NNC(=O)c2c(F)cccc2Cl)cc1Cl` belongs -4.9%; to `CCCCN(CCCC)CCC(O)c1cc2c(Cl)cc(Cl)cc2c2cc(C(F)(F)F)ccc12` (configuration not stated), 95.2% (active); to `CCOC(=O)c1c(NC(=O)c2ccc(S(=O)(=O)N(C)CC3CCCO3)cc2)sc2c1CC(C)(C)NC2(C)C` (configuration not stated), 62.9%.
Consider `CCOC(=O)CCCNC(=O)COC(=O)/C=C/c1ccc2c(c1)OCO2`, for which the inhibition is -10.5%.
With `CCC(=O)NC(Nc1nc2ccc(C)cc2s1)(C(=O)OC)C(F)(F)F` (configuration not stated) the figure was 6%; with `CCCCC(=O)Nc1nc(C)c(-c2csc(Nc3ccc(Cl)cc3)n2)s1`, 63.1%.
With `CCN1CCN(CCNC(=O)c2ccc(/C=C3/Sc4ccccc4N(Cc4cccc(C)c4)C3=O)cc2)CC1`, the inhibition is 102% (active).
To `CNC[C@H]1Oc2c(NC(=O)C3CCCCC3)cccc2C(=O)N([C@H](C)CO)C[C@@H]1C` belongs 1.2%; to `Cc1c(C(=O)N2CCCc3ccccc32)oc2ccccc12`, -3.96%; to `CCCc1cc(=O)[nH]c(SCC(=O)Nc2ccc(S(=O)(=O)N3CCCC3)cc2)n1`, 15.6%.
To `COc1cc(/C=N/O)ccc1OCc1ccc([N+](=O)[O-])cc1` belongs 1.34%.
To `CC(C)(C)OC(=O)C[C@@H]1C/C=C\C[C@H](CC(=O)N[C@@H](CO)Cc2ccccc2)C(=O)N[C@H](Cc2ccccc2)COC1=O` belongs -5.32%; to `NS(=O)(=O)c1ccc(NC(=O)COC(=O)c2c3c(nc4ccccc24)/C(=C\c2ccc4c(c2)OCO4)CCC3)cc1`, 93.4% (active).
Regarding `CN(C)c1ccc(/C=C/C(=O)c2ccc(C(C)(C)C)cc2)cc1[N+](=O)[O-]`, the inhibition is 75.4% (active).
Consider `CSc1nnc(NC(=O)c2nc(S(=O)(=O)Cc3ccc(C)cc3)ncc2Cl)s1`, for which the inhibition was 104% (active).
In the case of `CCN(C[C@H]1N[C@@](CC)(C(=O)OC)[C@H]2C(=O)N(Cc3ccccc3)C(=O)[C@@H]12)S(=O)(=O)c1ccc(C(F)(F)F)cc1`, the inhibition is 44.8%.
For `COC(=O)CSc1ncnc2c1cnn2-c1ccc(C)cc1C`, the inhibition was 8.04%.
With `Cc1ccc(S(=O)(=O)Nc2nc(CN3CCOCC3)nc3sc(C)c(C)c23)cc1` the figure was -7.69%.
To `CC(C)=CCCC1(C)C=Cc2c(ccc3c2[nH]c2cc(O)c(C)cc23)O1` (configuration not stated) belongs 101% (active).
As to `O=C(/C=C/c1ccccc1[N+](=O)[O-])OCC(=O)N1CCCC1`, the inhibition is -16.9%.
With `O=C(COc1ccccc1F)NNC(=O)c1cc(Br)ccc1Cl` the figure was 7.13%; with `CCCCC(=O)Nc1ccc(C(=O)Nc2cc(C(F)(F)F)ccc2Cl)cc1`, 5.17%.
Take `O=C1c2cccc3cc(Br)cc(c23)C(=O)N1Nc1ccccc1`: the inhibition is 6.61%.
To `O=C(Nc1ccncc1)c1ccc(Cl)c([N+](=O)[O-])c1` belongs 2.54%; to `COc1ccc(-c2nc3cnccn3c2NC(C)(C)CC(C)(C)C)cc1O`, 0.145%.
With `CCOC(=O)c1cnc(-n2nc(C)cc2C)nc1NNc1cc(C)nc(-c2ccccc2)n1` the figure was 101% (active); with `O=C(O)c1ccc(Cn2c(=S)[nH]c3cc(Cl)ccc3c2=O)cc1`, -3.92%.
To `CCCCNc1nc2c(c(=O)n(C)c(=O)n2C)n1Cc1cccc(OC)c1` belongs -3.15%; to `COc1ccc(OC)c(/C=C/C(=O)c2ccc3c(c2)OCO3)c1`, 23.6%; to `COc1ccc(-c2c(C#Cc3ccccc3)c3ccccc3n2C)cc1`, 3.8%.
`CCCCn1c(SCC(=O)NCC2CCCO2)nc2ccc(N3CCOCC3)cc2c1=O` (configuration not stated): the inhibition is 34.5%.
As for `CCC(CO)Oc1cc(NC(=O)c2cccc(F)c2)c2ncn(C(C)C)c2c1` (configuration not stated), the inhibition was -13.2%.
To `CC1CCCCN1CCCNc1ccc(C(CC(N)=O)NC(=O)c2ccccc2)cc1[N+](=O)[O-]` (configuration not stated) belongs 6.07%.
For `COc1cccc(/C=C/c2ccc3ccccc3n2)c1OC(C)=O`, the inhibition was 104% (active).
Turning to `O=C(COC(=O)c1ccc([N+](=O)[O-])o1)NC12CC3CC(CC(C3)C1)C2`, the inhibition was -15.4%.
To `O=C(COC(=O)CSc1ccccc1)Nc1ccc(F)cc1F` belongs -0.0328%.
Take `COc1cc(OC)cc(-c2sc3ccc(OC)cc3c2-c2ccc3cc[nH]c3c2)c1`: the inhibition was 137% (active).
With `CC(=O)N1CCN(CC(=O)Nc2ccc(SC(F)F)cc2)CC1` the figure was 5.6%; with `CCN(CC)CC(=O)c1c[nH]c2ccc(OC)cc12`, 3.22%.
In the case of `C[C@H](NS(=O)(=O)c1ccc(Cl)cc1)C(=O)OCC(=O)N1CCOCC1`, the inhibition is 17.5%.
To `CN(CC(=O)NCCc1ccc(S(N)(=O)=O)cc1)CC(=O)Nc1ccc(F)c(F)c1F` belongs -16.9%; to `COCCn1c(C)cc(C(=O)CN2c3cccc4cccc(c34)S2(=O)=O)c1C`, 12.1%.
With `COc1ccc(C2(C)ON(c3ccccc3C(F)(F)F)C2=O)cc1` (configuration not stated) the figure was 6.61%; with `Cc1cccc(N=C2NC(=O)/C(=C/c3cn(C)c4ccccc34)S2)c1`, 47.4%.
With `O=C(O)CSc1c2c(nc3cc(C(=O)Nc4cccc(C(F)(F)F)c4)ccc13)CCCC2` the figure was 14.3%; with `CCn1c(C)c(C)c2cc(C(=O)N3CCN(c4cccc(C)c4C)CC3)ccc21`, 120% (active); with `CN(Cc1ccc(F)cc1)C(=O)CN1C(=O)c2ccccc2S1(=O)=O`, 1.87%.
Consider `CC(C)(C)OC(=O)NCCCCCNC(=O)c1[nH]cnc1C(=O)Nc1nccs1`, for which the inhibition is 0.813%.
